Our source for the Potency, activation and activity change, negative = inhibition values is PubChem BioAssay (NCATS).

Assay [1] has as its target Rap guanine nucleotide exchange factor 3 (Homo sapiens) (UniProt O95398). Description: Confirmatory qHTS for antagonist of cAMP-regulated guanine nucleotide exchange factor 3 (EPAC1) (AID 1645880). Also: nearly all actives have a fitted effect of over 55% in size. Also: potency is read from the fitted curve at half-maximal effect.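 As to activity, negative = inhibition: plate controls were DMSO only for no effect and full effect of the ATA control for full effect.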 As to conditions: EPAC1 Rap1B-BODIPY-GDP exchange, fluorescence; activity, negative = inhibition: at 115 µM (top of the series). The method, boiled down:
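Nucleotide exchange uses 100 nM EPAC1, 250 nM RAP1B-BODIPY-GDP and 50 uM GDP, with compounds in a concentration-titration series. After 5 min at room temperature, fluorescence (480 nm ex/540 nm em) is read every 5 min for 30 min. Data are normalized to control ATA and DMSO.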
On the technique in general: qHTS replaces the single test concentration by a dilution series.

Assay [2] shares this target. Description: Confirmatory qHTS for agonist of cAMP-regulated guanine nucleotide exchange factor 3 (EPAC1) (AID 1645881).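 Also: EPAC1 catalysed release of BODIPY-GDP from Rap1B seen as fluorescence loss; 100% = effect of cAMP agonist control; nearly all actives have a fitted effect of over 75% in size.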
In assay [3] the target is Rap guanine nucleotide exchange factor 4 (Homo sapiens) (UniProt Q8WZA2). Description: Confirmatory qHTS for agonist of cAMP-regulated guanine nucleotide exchange factor 4 (EPAC2) (AID 1645884).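 Also: nucleotide exchange releases bodipy-GDP from Rap1 and this lowers its fluorescence; % is scaled to controls: 0 for no effect and ±100 for the full control effect; nearly all actives have a fitted effect of over 65% in size.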
Chain of Rap guanine nucleotide exchange factor 4 (Homo sapiens) (Q8WZA2 whole entry, looked up): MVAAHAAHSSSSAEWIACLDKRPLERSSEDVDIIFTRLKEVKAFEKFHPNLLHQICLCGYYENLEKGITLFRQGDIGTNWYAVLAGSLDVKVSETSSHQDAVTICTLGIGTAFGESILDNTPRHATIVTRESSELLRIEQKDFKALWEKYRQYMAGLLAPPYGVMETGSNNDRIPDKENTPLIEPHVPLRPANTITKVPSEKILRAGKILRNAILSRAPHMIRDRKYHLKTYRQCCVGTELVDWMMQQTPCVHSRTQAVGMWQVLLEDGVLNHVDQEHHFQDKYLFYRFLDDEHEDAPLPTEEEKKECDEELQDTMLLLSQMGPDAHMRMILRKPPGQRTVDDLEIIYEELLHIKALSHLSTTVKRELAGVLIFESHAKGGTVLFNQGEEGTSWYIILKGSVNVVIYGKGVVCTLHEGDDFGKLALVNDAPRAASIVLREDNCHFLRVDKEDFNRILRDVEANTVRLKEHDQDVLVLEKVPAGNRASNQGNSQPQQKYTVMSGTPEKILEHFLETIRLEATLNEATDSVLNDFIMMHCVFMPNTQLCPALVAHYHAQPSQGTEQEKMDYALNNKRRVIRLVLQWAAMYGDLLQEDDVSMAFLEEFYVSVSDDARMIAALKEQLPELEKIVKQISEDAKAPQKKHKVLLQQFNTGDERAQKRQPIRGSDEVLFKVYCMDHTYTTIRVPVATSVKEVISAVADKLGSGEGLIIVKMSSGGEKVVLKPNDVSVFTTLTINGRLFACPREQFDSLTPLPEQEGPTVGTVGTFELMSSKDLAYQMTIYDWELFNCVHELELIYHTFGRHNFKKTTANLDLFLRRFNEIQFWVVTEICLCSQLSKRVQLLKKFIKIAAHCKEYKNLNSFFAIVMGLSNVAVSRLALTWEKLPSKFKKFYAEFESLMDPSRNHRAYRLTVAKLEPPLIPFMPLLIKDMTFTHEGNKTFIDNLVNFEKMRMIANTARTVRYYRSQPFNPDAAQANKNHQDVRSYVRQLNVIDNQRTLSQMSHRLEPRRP
The target is the same in assay [4]. Description: Confirmatory qHTS for antagonist of cAMP-regulated guanine nucleotide exchange factor 4 (EPAC2) (AID 1645885). Also: % is scaled to controls: 0 for no effect and ±100 for the full control effect; nearly all actives have a fitted effect of over 25% in size.
The target of assay [5] is Rap guanine nucleotide exchange factor 3 (Homo sapiens) (UniProt O95398). Briefly: Counterscreen qHTS for antagonist of cAMP-regulated guanine nucleotide exchange factor 3 (EPAC1) (AID 1645888).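 Also: fluorescence loss as bound BODIPY-GDP is released from Rap1B; % of control where 0% means no effect.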 The method, boiled down: (§1)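 Rap1B–BODIPY-GDP (250 nM) with 50 uM GDP; compounds pin-transferred to 9.74 nM–152 uM final (activator) or from 7.32 nM upwards (inhibitor). Fluorescence Ex/Em 480/540 nm read at 5 and 30 min, then after adding cAMP or buffer, at room temperature.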
Chain of Rap guanine nucleotide exchange factor 3 (Homo sapiens) (O95398 whole entry, looked up): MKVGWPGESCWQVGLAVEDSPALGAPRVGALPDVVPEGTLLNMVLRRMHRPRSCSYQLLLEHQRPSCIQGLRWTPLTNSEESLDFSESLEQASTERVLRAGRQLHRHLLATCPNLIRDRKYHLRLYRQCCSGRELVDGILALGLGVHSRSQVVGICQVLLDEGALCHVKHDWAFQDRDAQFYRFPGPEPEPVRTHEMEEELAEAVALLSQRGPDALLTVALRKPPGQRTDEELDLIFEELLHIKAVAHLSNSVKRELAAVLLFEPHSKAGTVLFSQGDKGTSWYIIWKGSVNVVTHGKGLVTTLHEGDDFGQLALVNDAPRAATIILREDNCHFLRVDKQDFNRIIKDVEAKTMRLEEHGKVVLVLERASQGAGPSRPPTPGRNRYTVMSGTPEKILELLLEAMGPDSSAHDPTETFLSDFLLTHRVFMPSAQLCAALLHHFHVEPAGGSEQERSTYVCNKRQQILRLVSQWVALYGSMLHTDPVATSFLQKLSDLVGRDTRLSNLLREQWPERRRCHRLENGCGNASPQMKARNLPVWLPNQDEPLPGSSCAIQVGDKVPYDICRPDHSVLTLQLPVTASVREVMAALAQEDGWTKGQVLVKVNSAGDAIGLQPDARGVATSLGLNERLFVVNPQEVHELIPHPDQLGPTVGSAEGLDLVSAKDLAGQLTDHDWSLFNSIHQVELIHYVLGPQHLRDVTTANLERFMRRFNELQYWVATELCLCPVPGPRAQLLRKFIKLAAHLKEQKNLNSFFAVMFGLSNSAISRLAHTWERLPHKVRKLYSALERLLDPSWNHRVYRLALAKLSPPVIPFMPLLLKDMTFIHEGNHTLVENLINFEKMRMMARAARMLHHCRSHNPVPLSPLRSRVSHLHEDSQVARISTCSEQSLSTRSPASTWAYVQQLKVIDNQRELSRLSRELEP

Assay [6] has the same target. Briefly: Counterscreen qHTS for agonist of cAMP-regulated guanine nucleotide exchange factor 3 (EPAC1) (AID 1645889). Also: % of control where 0% means no effect; nearly all actives have a fitted effect of over 40% in size. The method, boiled down: as §1
In general terms: Counterscreens check selectivity or assay interference.

The structures appear in SMILES notation. Results filed as inconclusive are left out. Unmarked numbers belong to inactive results. Active and inactive are the calls of the source. Calls follow the shape of the dose curve; as a rule, active = well fitted curve in the direction sought with a large enough effect; inconclusive = small, poorly fitted or top-dose-only effect, or another doubt; inactive = no such curve, though single readings can be large; an effect the other way counts as inactive or inconclusive.

Turning to `O=C(c1cc(-c2ccc(Cl)cc2)nc2ccccc12)N1CCC1`, the Potency result in assay [1], in assay [2], in assay [3], in assay [4], in assay [5] and in assay [6] was “inactive” in each case.

`COc1cccc2c1Oc1ncccc1N(C(=O)CCC(=O)NCc1cccc(C)c1)C2`: the Potency entry in assay [1], in assay [2], in assay [3], in assay [4], in assay [5] and in assay [6] was “inactive” throughout.

With `O=C(c1ccco1)N(CCC(c1ccccc1)c1ccco1)Cc1ccccc1` (centres undefined), the Potency in assay [1] was 44.7 µM (active). Moreover, the Potency entry in assay [2] and in assay [4] was “inactive” throughout. The activation in assay [3] was 1.75% [at 17.1 µM, percent relative to cAMP agonist control]; in assay [6], 15.8% [at 30.8 µM]. In addition, the activity change, negative = inhibition in assay [5] was -8.3% [at 30.8 µM].

With `CC(=O)Nc1cc(C(=O)NCc2ccco2)ccc1Sc1ccc(C)cc1`, the Potency entry in assay [1], in assay [2] and in assay [4] was “inactive” each time. Besides, the activation is 3.77% [at 17.1 µM, percent relative to cAMP agonist control] in assay [3] and 6.12% [at 30.8 µM] in assay [6]. In addition, the activity change, negative = inhibition in assay [5] was -18.4% [at 30.8 µM].
